Source: PubChem
CYP2C19 act: increases human CYP2C19 enzyme activity; P33261; recombinant CYP2C19, luciferin-H EGE luminescence; hits give high values; 0 = fully inhibited enzyme, 1 = untreated enzyme; activation factor at 5 µM; 96,000 tested, under 10 active; AID 1025;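 active = activation factor of at least 2 at 5 µM in the primary screen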;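 also: 0 = wells with 2.5 mM tranylcypromine and 1 = vehicle-only wells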
PostGolgi ctrl: growth of the yeast control strain, post-Golgi counter-screen; efflux-deficient yeast background strain, growth absorbance A615, 16 h; inhibition, % at 10 µM; actives 5% (n = 98,000); AID 738
CYP2C9 inhib: human CYP2C9 inhibition; P11712; CYP2C9 Supersomes, luciferin-H conversion, luminescence; inhibition, % at 5 µM; actives 20% (n = 96,000);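 active = blocking of liver enzyme CYP2C9 beyond about 50% at 5 µM, limit read from the data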
Target sequence (P11712 whole entry, looked up): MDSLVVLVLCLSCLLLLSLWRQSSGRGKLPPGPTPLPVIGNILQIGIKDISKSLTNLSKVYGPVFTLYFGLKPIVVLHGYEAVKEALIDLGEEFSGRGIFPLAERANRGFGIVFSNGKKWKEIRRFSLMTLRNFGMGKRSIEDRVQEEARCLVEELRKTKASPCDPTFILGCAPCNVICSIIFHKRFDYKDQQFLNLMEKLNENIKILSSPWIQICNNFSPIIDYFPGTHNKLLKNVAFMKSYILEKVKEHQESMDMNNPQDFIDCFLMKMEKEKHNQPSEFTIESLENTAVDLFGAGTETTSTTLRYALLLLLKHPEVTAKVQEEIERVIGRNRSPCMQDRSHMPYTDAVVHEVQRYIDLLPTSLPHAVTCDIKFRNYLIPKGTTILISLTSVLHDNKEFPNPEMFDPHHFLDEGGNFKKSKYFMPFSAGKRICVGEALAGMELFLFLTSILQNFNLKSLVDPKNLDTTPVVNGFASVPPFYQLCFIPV
CYP2C9 activ: CYP2C9 (human) activation; P11712; recombinant CYP2C9, luciferin-H conversion, luminescence; hits give high values; factor 1 = untreated enzyme, 0 = blocked; activation factor at 5 µM; actives 1.4% (n = 96,000); AID 1024;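 active = activation factor of 2 or more for CYP2C9 at a 5 µM dose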;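 also: 0 = sulfaphenazole-blocked wells and 1 = vehicle-only wells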
PostGolgi yeast: growth inhibition of a yeast mutant, post-Golgi transport screen; actives 0.9% (n = 98,000); AID 739; inhibition, % at 10 µM; post-Golgi transport phenotypic cell assay;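 also: yeast cells grown in 1536-well plates; yeast grown about 18 h at 30C before absorbance read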
CYP2C19 inh: blocks human cytochrome P450 2C19; inhibition, % at 5 µM; CYP2C19 Supersomes, luciferin-H EGE luminescence, 30 min; AID 778; P33261; actives 21% (n = 96,000);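 active = CYP2C19 inhibition above a set limit at 5 µM in the primary screen, cut at about 50% in these data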;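 also: plate controls were negative control wells for no effect and 2.5 mM tranylcypromine positive control for full effect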
* marks the source's active call; other numbers are inactive results; . = no result shown. Most compounds without a hit are left out; they make up all but 32% or so of the library. Rule as the data show it, unless noted: active = inhibition above about 30%; inactive = the rest.

SMILES	CYP2C19 act	PostGolgi ctrl	CYP2C9 inhib	CYP2C9 activ	PostGolgi yeast	CYP2C19 inh
Cc1cccc(OCC(=O)N2CCN(C(=O)CCC3CCCC3)CC2)c1	0.4	11.3	50.7*	0.5	-11.2	61.5*
CCOC(=O)c1c(-c2ccc(C)o2)csc1NC(=O)CN1CCN(CC)CC1	1	2.9	6.6	0.9	1.0	-0.5
CC1CCCC(C)N1C(=O)COc1ccc(-c2nnco2)cc1 (configuration not stated)	1	6.8	3.3	1	-4.4	1.9
O=C(O)CSCC(=O)NCc1ccccc1	1	-4.2	-11.3	1.1	-4.6	1.8
CCn1cc(NC(=O)Nc2ccccc2C(=O)OC)c(C(N)=O)n1	1.1	-4.0	-1.6	1	1.2	-8.6
c1cncc(-c2nnc(SCc3cccc4ccccc34)o2)c1	0.5	14.8	-39.2	1.4	-4.9	45.6
NC(=O)C1CCCN(C(=O)Nc2cccc3ccccc23)C1 (configuration not stated)	1	0.5	-13.0	1.1	2.5	-0.1
O=C(NCc1ccc(F)cc1)c1cc2n(n1)C(C(F)(F)F)CC(C1CC1)N2 (configuration not stated)	0.6	3.9	40.2	0.6	-1.2	42.5
CCN1c2ccccc2-c2nc3ccccc3n2C1c1ccncc1 (configuration not stated)	0	9.9	99.9*	0	-13.7	97.7*
CC1CCCN(Cc2cnc(Cl)s2)C1 (configuration not stated)	0.5	41.1*	2.5	1	-7.3	53.1*
CCN(CC)C(=O)CSc1nc2ccccc2c(=O)n1-c1cccc(OC)c1	0.7	5.8	71.4*	0.3	12.7	33.3
O=C(c1ccccc1F)N1CCN(c2cccc(C(F)(F)F)c2)CC1	0.1	4.1	63.2*	0.4	-4.4	90.6*
O=C(Nc1ccccc1Cl)ON=C1c2ccccc2-c2ccccc21	0.7	0.3	77.8*	0.2	3.3	29.5
COc1ccccc1C(=O)CSc1n[nH]c(N)n1	0.9	5.6	-203.4	3*	8.8	7.9
CCN1CCCC1CNCc1ccc(Cl)cc1Cl (configuration not stated)	0.8	-8.0	5.1	0.9	-3.8	18.4
CCOC(=O)c1c(NC(=O)C2c3ccccc3Oc3ccccc32)sc(C(N)=O)c1C	0.5	-0.3	78.4*	0.2	8.8	45.6
CCOC(=O)c1sc(NC(=O)CSc2nnc(-c3ccc(OC)cc3)n2CCOC)nc1C	.	5.0	.	.	0.7	.
CC1CCN(S(=O)(=O)c2ccc(S(=O)(=O)NCC(=O)C(C)(C)C)cc2)CC1	0.9	-0.8	15.0	0.8	-2.9	14.6
Cc1nn(-c2ccccn2)c(C)c1Oc1ccccc1O	0.6	0.3	27.7	0.7	34.5*	38.1
CN1CCN(Cc2c(O)ccc3c(-c4ccccc4)cc(=O)oc23)CC1	0.5	10.6	19.3	0.8	0.9	53.5*
COc1cc(C(=S)N2CCOCC2)cc(OC)c1OS(=O)(=O)c1ccc(NC(C)=O)cc1	0.4	-2.3	36.5	0.6	-8.1	57.5*
O=C(Nc1ccc(Br)cc1)C1CCCN1S(=O)(=O)c1cccs1 (configuration not stated)	0	13.5	90.4*	0.1	-6.8	95.6*
CC/C(=N\NC(=O)c1ccc(-c2ccccc2)cc1)C12CC3CC(CC(C3)C1)C2	0.3	1.5	39.3	0.6	-5.8	67.1*
Oc1ccccc1-c1cc(-c2ccc3c(c2)OCCO3)n[nH]1	0.8	4.0	26.8	0.7	1.6	21.1
N#Cc1ccccc1NC(=O)CSc1nnc(-c2ccccc2)n1-c1ccccc1	0.6	1.5	78.0*	0.2	9.7	35.8
SMILES	CYP2C19 act	PostGolgi ctrl	CYP2C9 inhib	CYP2C9 activ	PostGolgi yeast	CYP2C19 inh
CCCN(CCC)C1CC(=O)N(Cc2ccccc2)C1=O (configuration not stated)	0.2	4.0	11.5	0.9	1.5	85.0*
O=C1c2ccccc2C(=O)N1CCSc1nnc(-c2ccco2)n1Cc1ccccc1	0	36.7*	65.1*	0.3	3.3	97.2*
CCOc1cc(CNCCCN2CCOCC2)cc(Br)c1OCC(=O)Nc1cccc(C(F)(F)F)c1	0.9	20.1	8.7	0.9	-1.9	11.6
CCOC(=O)N1CCC(NC(=O)C2CCN(S(=O)(=O)c3c(C)noc3C)CC2)CC1	1	-2.2	-16.6	1.2	-1.9	-1.9
CCn1c(=O)cc(SCC(=O)Nc2ccc(OC)c(OC)c2)c2ccccc21	0.4	14.5	-102.0	2*	18.8	60.2*
O=C(CN1C(=O)CNC1=O)Nc1cccc(C(F)(F)F)c1	1	5.4	-3.1	1	-0.3	-3.1
CCC1CCCCN1C(=O)CSc1nnc(-c2cccs2)o1 (configuration not stated)	0	6.8	20.5	0.8	-5.0	98.0*
CCOC(=O)C1C(=O)NC(c2ccccc2)=NC1c1ccc(Cl)cc1 (configuration not stated)	0.4	14.1	20.3	0.8	-3.2	57.3*
COc1ccc(-n2nnnc2-c2ccccc2)cc1	0.2	-1.3	35.3	0.6	-2.1	75.6*
CCOC(=O)CSc1nc2ccsc2c(=O)n1C1CCN(C(=O)OCC)CC1	0.6	21.0	61.5*	0.4	-5.2	42.1
O=C(CN1CCC(O)(c2ccc3c(c2)OCO3)CC1)OC1CCCCC1	0.5	40.6*	36.4	0.6	-5.0	53.7*
COC(=O)C(Cc1ccc(OC(=O)c2ccccc2C)cc1)N1Cc2ccccc2C1=O (configuration not stated)	0.9	17.6	26.2	0.7	14.7	8.4
COC(=O)c1ccc(C)c(NS(=O)(=O)c2ccc(OC)c(OC)c2)c1	0.2	10.4	58.2*	0.4	1.0	81.8*
COC(=O)c1ccc(C2C(C#N)=C(C)NC3=C2C(=O)CC(C)(C)C3)cc1 (configuration not stated)	0.8	2.3	35.5	0.6	9.7	24.0
CC1(C)NC(=O)N(CC(=O)Nc2nc(-c3ccc(F)cc3)cs2)C1=O	1	1.3	-64.0	1.6	-1.1	0.0
CCOc1ccc(C(=O)c2ccncc2)cc1	0.1	2.7	75.1*	0.2	-7.0	87.1*
COc1c(S(=O)(=O)n2nc(C)cc2C)ccc(Cl)c1Cl	0.5	31.1*	-131.5	2.3*	-2.3	51.7*
COc1ccccc1N1CCN(CC(=O)c2c(C)[nH]c3cc(C)ccc23)CC1	0.4	3.2	4.0	1	2.4	62.2*
O=C(CSc1nnc(COc2cccc3cccnc23)o1)c1ccc(F)cc1	0.8	8.5	-31.2	1.3	-7.3	23.5
O=C(NC1CC2CCC(C1)N2C(=O)NCc1ccccc1)NC12CC3CC(CC(C3)C1)C2 (configuration not stated)	0.9	-2.9	2.3	1	-0.7	10.8
